Assay [1] can be described thus: qHTS to identify inhibitors of the type 1 interferon - major histocompatibility complex class I in skeletal muscle: primary screen against the NCATS Pharmaceutical Collection (AID 1347407).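 Further: luminescence of HiBiT knocked into endogenous HLA-B as interferon-induced MHC class I level; on the % scale 0 is the no-effect control and ±100 the full control effect.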 The gist of the method:
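HLA-B HiBiT myoblasts, dexamethasone-free growth medium + 4 ng/ml IFN-b; compounds pinned 1 h after seeding, […] from 46 uM; 24 h, 37 C, 5% CO2; lytic HiBiT detection, 10 min RT, luminescence.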

Assay [2] deals with Protein phosphatase 1D (Homo sapiens) (UniProt O15297). The experiment in a line: RapidFire Mass Spectrometry qHTS Assay for Modulators of WT P53-Induced Phosphatase 1 (WIP1) (AID 1347424).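 Further: amount of dephosphorylated VEPPL-S-QETFS peptide product formed by WIP1; series mostly up to about 63 µM; plate controls were DMSO wells for no effect and GSK830371 inhibitor control at 10 µM for full effect.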 An outline of the steps: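 10 nM WIP1 + cpd, 1 h RT; + 2 uM VEPPL-pS-QETFS, 5 min RT; stop 0.5% formic acid; labelled product standard 1 uM; RapidFire MS. Buffer 50 mM Tris pH 7.5, 30 mM MgCl2, 1 mM TCEP.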

Assay [3] has the same target. The experiment in a line: Rhodamine-PBP qHTS Assay for Modulators of WT P53-Induced Phosphatase 1 (WIP1) (AID 1347425). Further: % of control where 0% means no effect. The gist of the method: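 The read-out is the change in Rhodamine-PBP fluorescence (f1 - f0, ex 525/em 598 nm) as Pi is released, read each minute for 11 min. Final reaction: 5 nM WIP1, 10 uM phosphopeptide VEPPL-pS-QETFS, 10 uM Rh-PBP, 50 mM Tris-HCl pH 7.5, 30 mM MgCl2. Compound was preincubated with enzyme for 1 hour at room temperature.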

Assay [4] is described as follows: Primary qHTS for inhibitors of La Crosse Virus (LACV) - induced cell death in SH-SY5Y cells (AID 1508616).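 Further: top concentration of the series differs between compounds; 0% = infected DMSO wells and 100% = uninfected DMSO wells; higher means more rescue of cells from virus-induced death.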 An outline of the steps: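 SH-SY5Y cells (6000/well) plated 24 h, then given compounds by pin transfer and LACV at 0.01 MOI for 6 days at 37C. Viability measured by ATPLite luminescence, normalized to infected DMSO and uninfected DMSO.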
Assay [5] concerns the target Calcium and integrin-binding protein 1 (Homo sapiens) (UniProt Q99828). The experiment in a line: Primary qHTS for Identification of Calcium Integrin Binding Protein 1 (CIB1) Competitor (AID 1508620).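 Further: GST tagged CIB1 binding a fluorescein labelled alphaIIb integrin peptide tracer; top concentration of the series differs between compounds; on the % scale 0 is the no-effect control and ±100 the full control effect.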 The gist of the method: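 CIB1-GST (1 uM final) and compound incubated 15 min at room temperature before adding FITC-alphaIIb peptide tracer (100 nM final). Competition for binding read by fluorescence polarization (ex 480, em 540) after another 15 min at room temperature.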

Assay [6] can be described thus: Primary qHTS for small molecule stabilizers of the endoplasmic reticulum resident proteome: Secreted ER Calcium Modulated Protein (SERCaMP) assay (AID 1508630). Further: on the % scale 0 is the no-effect control and ±100 the full control effect. The gist of the method: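 GLuc-SERCaMP-expressing SH-SY5Y cells, pretreated 16 h with compound, are challenged with thapsigargin to empty ER calcium stores; after 4 h, coelenterazine is added directly to the medium and luminescence is imaged.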

A short description of assay [7]: Counterscreen qHTS for small molecule stabilizers of the endoplasmic reticulum resident proteome: GLuc-NoTag assay (AID 1508627).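 Further: series mostly up to about 76 µM; 0% = thapsigargin alone and -100% = DMSO vehicle control.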 An outline of the steps: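 Luminescence of Gaussia luciferase secreted into the medium (coelenterazine, 0.07x final, unlysed cells) was the read-out. Human SH-SY5Y neuroblastoma cells constitutively secreting untagged GLuc received compound for 19 h, then 100 nM thapsigargin for 4 h.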

Assay [8] can be described thus: Confirmatory qHTS for small molecule stabilizers of the endoplasmic reticulum resident proteome: Secreted ER Calcium Modulated Protein (SERCaMP) assay (AID 1508628). Further: nearly all actives have a fitted effect of over 40% in size. Further: potency means the concentration at half of the fitted maximal effect. The gist of the method: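 SH-SY5Y cells stably expressing GLuc-SERCaMP, treated 16 h with compound (primary 1.53, 7.67, 38.3 uM; confirmation 11 concentrations, up to 76.6 uM), then 100 nM thapsigargin for 4 h. Secreted Gaussia luciferase in medium read by coelenterazine luminescence.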

A short description of assay [9]: qHTS for inhibitors of adenylyl cyclases using a fission yeast platform: a pilot screen against the NCATS LOPAC library (AID 1347410).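 Further: plate controls were DMSO vehicle for no effect and DPI positive control for full effect.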 An outline of the steps: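 Read-out: fbp1-GFP fluorescence by laser scanning cytometry (488 nm laser), a gain of signal when AC/cAMP-PKA signalling is inhibited. Strain CHP2027 expressing AC9, GNAS and PDE4D2; compounds at up to 57 µM; 18 h, 30C.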

A short description of assay [10]: Cell Viability qHTS for small molecule stabilizers of the endoplasmic reticulum resident proteome (AID 1508629).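 Further: human SH-SY5Y neuroblastoma cells carrying the GLuc-SERCaMP reporter; compound exposure about 46 h in total before the viability read; on the % scale 0 is the no-effect control and ±100 the full control effect.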 The following applies: cell viability counter-screen, 100 nM thapsigargin for final 4 h.

Values without a mark were called inactive. Records with an inconclusive call do not appear. Activity calls are given as the source filed them. The call rests on the fitted dose curve; in most records, active means well fitted curve in the direction sought with a large enough effect; inconclusive means small, poorly fitted or top-dose-only effect, or another doubt; inactive means no such curve, though single readings can be large; an effect the other way counts as inactive or inconclusive.

Sequence of Protein phosphatase 1D (Homo sapiens) (O15297 whole entry, looked up): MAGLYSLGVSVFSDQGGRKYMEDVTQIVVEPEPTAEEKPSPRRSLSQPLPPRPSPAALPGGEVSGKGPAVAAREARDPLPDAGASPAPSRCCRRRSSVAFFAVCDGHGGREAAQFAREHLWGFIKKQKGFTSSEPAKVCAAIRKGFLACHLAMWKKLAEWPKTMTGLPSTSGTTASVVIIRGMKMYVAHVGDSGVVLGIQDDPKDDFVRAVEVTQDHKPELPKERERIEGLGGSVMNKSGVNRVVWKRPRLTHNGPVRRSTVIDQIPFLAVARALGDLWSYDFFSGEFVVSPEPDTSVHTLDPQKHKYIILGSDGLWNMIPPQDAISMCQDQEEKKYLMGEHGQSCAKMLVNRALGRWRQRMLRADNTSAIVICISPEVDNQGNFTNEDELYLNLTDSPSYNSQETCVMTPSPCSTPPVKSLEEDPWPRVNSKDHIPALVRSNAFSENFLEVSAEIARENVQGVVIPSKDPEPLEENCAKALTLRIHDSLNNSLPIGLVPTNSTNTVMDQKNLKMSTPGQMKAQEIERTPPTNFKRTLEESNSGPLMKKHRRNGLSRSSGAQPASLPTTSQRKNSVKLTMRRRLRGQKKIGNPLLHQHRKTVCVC
Sequence of Calcium and integrin-binding protein 1 (Homo sapiens) (Q99828 whole entry, looked up): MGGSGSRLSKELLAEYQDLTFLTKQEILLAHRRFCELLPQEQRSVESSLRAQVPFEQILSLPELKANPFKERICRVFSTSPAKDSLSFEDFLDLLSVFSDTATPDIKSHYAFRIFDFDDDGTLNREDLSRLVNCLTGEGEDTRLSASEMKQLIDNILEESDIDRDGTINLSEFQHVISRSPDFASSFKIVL

Take `Cc1cc(O)cc2c1O[C@](C)(CCC[C@H](C)CCC[C@H](C)CCCC(C)C)CC2`: the Potency result in [1] and in assay [6] was “inactive” each time. Besides, the call in [2], in assay [3], in [4] and in assay [5] was inactive.

For the compound `N[C@@H](CSCCCO)C(=O)O`, the Potency result in assay [1] was “inactive”. Moreover, the outcome in [2], in assay [3], in [4] and in assay [5] was inactive.

Consider `O=C(Oc1ccccc1C(=O)O)c1ccccc1O`, for which the Potency result in [1] and in [6] was “inactive” each time. Moreover, the call in assay [2], in assay [3], in [4] and in assay [5] was inactive.

With `C[C@H]1O[C@H](O[C@H]2[C@H](O)[C@@H](O)[C@@H](O[C@H]3[C@H](O)[C@@H](O)[C@H](O)O[C@@H]3CO)O[C@@H]2CO)[C@H](O)[C@@H](O)[C@@H]1N[C@H]1C=C(CO)[C@@H](O)[C@H](O)[C@H]1O`, the Potency entry in assay [1] and in assay [6] was “inactive” each time. The call in assay [2], in assay [3], in assay [4] and in assay [5] was inactive.

For `O=C(O)[C@@H]1CSCN1`, the Potency result in [1] and in assay [6] was “inactive” throughout. Besides, the result in assay [2], in [3], in assay [4] and in assay [5] was inactive.

Consider `O=C1Nc2ccc(Cl)cc2[C@@](C#CC2CC2)(C(F)(F)F)O1`, for which the Potency result in [1] and in assay [6] was “inactive” throughout. Further, the result in assay [2], in [3], in assay [4] and in assay [5] was inactive.

For `Nc1nc2c(ncn2CCC(CO)CO)c(=O)[nH]1`, the Potency result in assay [1] and in assay [6] was “inactive” each time. Besides, the outcome in [2], in assay [3], in assay [4] and in [5] was inactive.

On to `C[C@H](N)[C@H](O)c1cccc(O)c1`, for which the Potency result in assay [1] and in assay [6] was “inactive” throughout. Besides, the compound was classed as inactive in [2], in assay [3], in assay [4] and in assay [5].

Take `C=CCn1c(=O)n([C@@H]2O[C@H](CO)[C@@H](O)[C@H]2O)c2nc(N)[nH]c(=O)c21`: the Potency result in assay [1], in assay [7] and in assay [8] was “inactive” each time. Moreover, the call in assay [2], in [3], in [4] and in assay [5] was inactive.

As to `Cc1ncc([N+](=O)[O-])n1CC(O)CCl` (stereo unspecified), the Potency result in assay [1] and in assay [6] was “inactive” throughout. In addition, the result in assay [2], in assay [3], in assay [4] and in [5] was inactive.

On to `C/C(=C(\CCOP(=O)(O)O)SC(=O)c1ccccc1)N(C=O)Cc1cnc(C)nc1N`, for which the activity change, negative = inhibition in [1] was -12.9% [at 3.83 µM]; in assay [2], 3.91% [at 6.17 µM]; in assay [3], -15.2% [at 4.81 µM]; in [5], -4.19% [at 12.4 µM]; in assay [6] it was -22.1% [at 3.88 µM]. Besides, the activity change in assay [4] is -1.14% [at 0.431 µM].

As to `Nc1ccc(S(=O)(=O)Nc2ccccc2)cc1`, the Potency result in assay [1] and in assay [6] was “inactive” each time. Besides, the outcome in assay [2], in assay [3], in [4] and in [5] was inactive.

As to `Nc1ccc(S(=O)(=O)NC(=O)c2ccccc2)cc1`, the Potency entry in [1] and in [6] was “inactive” in each case. Besides, the compound was called inactive in assay [2], in assay [3], in assay [4] and in assay [5].

As for `O=C(CCCN1CCN(c2ccccn2)CC1)c1ccc(F)cc1`, the Potency result in assay [1] and in [6] was “inactive” each time. For the same compound, the call in assay [2], in assay [3], in [4] and in assay [5] was inactive.

As for `CCN(CC)CCNC(C(=O)OCCC(C)C)c1ccccc1` (stereo unspecified), the Potency result in assay [1] and in assay [6] was “inactive” each time. In addition, the compound was classed as inactive in assay [2], in assay [3], in assay [4] and in assay [5].

In the case of `O=C(O)c1ccccc1-c1ccc(C(F)(F)F)cc1`, the Potency result in assay [1] and in [6] was “inactive” each time. The compound was called inactive in [2], in assay [3] and in assay [5].

On to `NCCNCCNCCNCCN`, for which the activity change, negative = inhibition in assay [1] was 0.364% [at 9.18 µM]; in assay [2], -9.15% [at 12.6 µM]; in assay [3] it was 12% [at 11.5 µM]; in [6] it was -1.31% [at 7.35 µM]. For the same compound, the activity change in [4] was -4.84% [at 0.858 µM]. Moreover, the result in [5] was inactive.

Consider `CC1(C)Oc2ccc(C#N)cc2[C@@H](N2CCCC2=O)[C@@H]1O`, for which the Potency entry in [1] and in assay [6] was “inactive” in each case. Moreover, the call in assay [2], in [3], in assay [4] and in [5] was inactive.

On to `N[C@H]1C(O)O[C@H](CO)[C@@H](O)[C@@H]1O` (stereo partly specified), for which the Potency entry in assay [1] and in [6] was “inactive” each time. The call in assay [2], in assay [3], in assay [4] and in assay [5] was inactive.

`Nc1ccc(S(=O)(=O)Nc2ccc(Cl)nn2)cc1`: the Potency result in [1] and in assay [6] was “inactive” throughout. For the same compound, the outcome in [2], in assay [3], in [4] and in [5] was inactive.

With `Cc1ncc(COP(=O)(O)O)c(C=O)c1O`, the Potency result in assay [1] was “inactive”. The outcome in assay [2], in assay [4] and in [5] was inactive.

In the case of `Cc1c(O)cccc1C(=O)N[C@@H](CSc1ccccc1)[C@H](O)CN1C[C@H]2CCCC[C@H]2C[C@H]1C(=O)NC(C)(C)C`, the outcome in assay [9], in assay [2], in [3], in assay [4] and in assay [5] was inactive. The Potency in assay [8] was 11.2 µM (active). Moreover, the max response in [10] was 7.19%.

`OCC(O)CN1CCN(c2ccccc2)CC1` (stereo unspecified): the Potency entry in [1] and in [6] was “inactive” each time. Also, the outcome in [2], in assay [3], in assay [4] and in assay [5] was inactive.

The values above are taken from PubChem BioAssay (NCATS).
